# Laboratory results reported in PubChem BioAssay (NCATS).
# Inconclusive results are not listed. Entries that show only a call come without a potency. The source holds several records for some structures; these can differ, active in one and inactive in another. Active and inactive are the calls of the source. Calls follow the shape of the dose curve; as a rule, active = well fitted curve in the direction sought with a large enough effect; inconclusive = small, poorly fitted or top-dose-only effect, or another doubt; inactive = no such curve, though single readings can be large; an effect the other way counts as inactive or inconclusive.
# Assays:
# [1] = target: Metallo-beta-lactamase type 2 (Klebsiella pneumoniae) (UniProt C7C422); assay: qHTS to identify inhibitors of the New Delhi Metallo-beta-lactamase (NDM): assay validation screen against the NCATS LOPAC Collection (AID 1794843);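 also: nitrocefin turnover by NDM-1 measured as 485 nm absorbance at plateau; series mostly up to about 38 µM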
# Metallo-beta-lactamase type 2 (Klebsiella pneumoniae), sequence (C7C422 whole entry, looked up): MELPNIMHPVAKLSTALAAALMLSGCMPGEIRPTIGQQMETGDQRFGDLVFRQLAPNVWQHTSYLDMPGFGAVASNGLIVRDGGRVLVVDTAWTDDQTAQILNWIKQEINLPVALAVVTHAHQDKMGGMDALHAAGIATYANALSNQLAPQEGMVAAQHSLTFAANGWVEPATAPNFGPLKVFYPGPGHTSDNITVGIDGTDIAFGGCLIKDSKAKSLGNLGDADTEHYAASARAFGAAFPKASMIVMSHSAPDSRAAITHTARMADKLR
# Summary of the method: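 NDM-1 at 2 nM final in 50 mM HEPES pH 7.0 with 1 uM ZnSO4 and 0.01% Tween20 was preincubated with library compounds in DMSO. Nitrocefin (50 uM stock) was then added, and absorbance at 485 nm was read at the kinetic plateau.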
# [2] = target: Glutathione peroxidase 1 (Homo sapiens) (UniProt P07203); assay: Primary qHTS Assay for Inhibitors of Recombinant Selenoprotein Glutathione Peroxidase 1 (GPX1) (AID 1845191); also: nearly all actives have a fitted effect of over 65% in size; also: potency is read from the fitted curve at half-maximal effect
# Glutathione peroxidase 1 (Homo sapiens), sequence (P07203 whole entry, looked up): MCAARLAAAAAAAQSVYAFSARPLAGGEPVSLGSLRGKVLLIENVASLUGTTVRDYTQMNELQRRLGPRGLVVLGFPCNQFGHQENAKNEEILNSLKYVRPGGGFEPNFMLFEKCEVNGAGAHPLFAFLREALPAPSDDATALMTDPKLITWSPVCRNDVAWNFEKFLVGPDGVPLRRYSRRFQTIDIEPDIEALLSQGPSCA
# Summary of the method: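 GR-coupled readout: NADPH consumption tracked by fluorescence, ex 340/em 450 nm, at t=0 and after 15 min at RT. Final mix 10 nM GPX1, 1 mM GSH, 0.5 mM CHP, 0.5 mM NADPH, 100 nM GR, 0.01% BSA, following 30 min enzyme–compound preincubation.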
# [3] = target: Phospholipid hydroperoxide glutathione peroxidase GPX4 (Homo sapiens) (UniProt P36969); assay: Primary qHTS Assay for Inhibitors of Recombinant Selenoprotein Glutathione Peroxidase 4 (GPX4) (AID 1845192); also: nearly all actives have a fitted effect of over 65% in size
# Phospholipid hydroperoxide glutathione peroxidase GPX4 (Homo sapiens), sequence (P36969 whole entry, looked up): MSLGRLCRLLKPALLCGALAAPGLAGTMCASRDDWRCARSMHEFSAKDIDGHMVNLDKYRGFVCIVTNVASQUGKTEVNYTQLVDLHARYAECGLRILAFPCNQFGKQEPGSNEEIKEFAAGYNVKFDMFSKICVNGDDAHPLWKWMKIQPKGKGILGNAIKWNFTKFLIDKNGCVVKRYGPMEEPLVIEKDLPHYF
# Summary of the method: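 Steps: GPX4 plus compound, 30 min RT; add GR/GSH/NADPH master mix; start with cumene hydroperoxide; read 340/450 nm fluorescence at 0 and 15 min. Finals were 200 nM GPX4, 1 mM GSH, 0.5 mM CHP, 0.5 mM NADPH, 100 nM GR.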
SMILES,outcome [1],Potency [2],Potency [3]
N[C@@H](Cc1cnc[nH]1)C(=O)O,inactive,inactive,inactive
CCCN1CCCC[C@H]1C(=O)Nc1c(C)cccc1C,–,inactive,–
CCOC(=O)[C@H](CCc1ccccc1)N[C@@H](C)C(=O)N1Cc2ccccc2C[C@H]1C(=O)O,–,inactive,–
C=C(CC)C(=O)c1ccc(OCC(=O)O)c(Cl)c1Cl,–,inactive,–
CC(C)(C(=O)c1cccnc1)c1cccnc1,–,inactive,–
CCC(NC(C)C)C(O)c1ccc(O)c(O)c1 (stereo not given),inactive,inactive,inactive
C[C@]12CC[C@@H]3c4ccc(O)cc4CC[C@H]3[C@@H]1CC[C@@H]2O,inactive,inactive,–
CC(=O)OCC(=O)[C@@]1(O)CC[C@H]2[C@@H]3CCC4=CC(=O)C=C[C@]4(C)[C@H]3[C@@H](O)C[C@@]21C,–,inactive,–
CC(=O)OCC(=O)NCCCOc1cccc(CN2CCCCC2)c1,–,inactive,–
O=C(O)c1cc2cc(Cc3cccnc3)ccc2o1,inactive,inactive,inactive
CN1C2CCC1CC(OC(=O)c1c[nH]c3ccccc13)C2 (stereo not given),inactive,inactive,inactive
O=c1[nH]c(=O)n([C@H]2CCCO2)cc1F,–,inactive,–
CCCCC(=O)O[C@]1(C(=O)CO)CC[C@H]2[C@@H]3CCC4=CC(=O)CC[C@]4(C)[C@H]3[C@@H](O)C[C@@]21C,–,inactive,–
NC(=O)c1cc[n+](CC2=C(C(=O)[O-])N3C(=O)[C@@H](NC(=O)Cc4cccs4)[C@H]3SC2)cc1,–,10.1 µM (active),–
C[C@@H]1C(=O)NC2=Nc3cccc(Cl)c3CN21,inactive,inactive,–
C#C[C@]1(O)CC[C@H]2[C@@H]3CCC4=CC(=O)CC[C@@H]4[C@H]3CC[C@@]21C,–,inactive,–
C1CCc2nnnn2CC1,inactive,inactive,–
c1ccc(CNCCNCc2ccccc2)cc1,–,inactive,–
CNCCC(Oc1ccccc1C)c1ccccc1 (stereo not given),inactive,inactive,inactive
CNCCC=C1c2ccccc2CCc2ccccc21,inactive,inactive,–
CCCn1c(=O)[nH]c(=O)c2[nH]cnc21,inactive,inactive,inactive
CN(C(=O)CN(CCO)CC(=O)N(C)C(C)(C)Cc1ccccc1)C(C)(C)Cc1ccccc1,–,inactive,–

SMILES,outcome [1],Potency [2],Potency [3]
CC1(C)CCC(NC(=O)[C@@H](N)CCC(=O)O)CC1,inactive,inactive,inactive
CCOC(=O)n1ccn(C)c1=S,–,inactive,–
CCOC(=O)OC(C)OC1=C(C(=O)Nc2ccccn2)N(C)S(=O)(=O)c2ccccc21 (stereo not given),–,inactive,–
CO/N=C1\CN(c2nc3c(cc2F)c(=O)c(C(=O)O)cn3C2CC2)CC1CN (stereo not given),–,inactive,–
COc1cc(OC)cc(OC)c1,–,inactive,–
CNCC[C@@H](Oc1ccccc1C)c1ccccc1,–,inactive,–
CC(C)COC(=O)OCN1C(=O)CN(CCN2CC(=O)N(COC(=O)OCC(C)C)C(=O)C2)CC1=O,–,inactive,–
CCCCCCCCCCCCCCCCCC(=O)OCC(O)CO (stereo not given),–,inactive,–
COC(=O)C1=C(C)NC(C)=C(C(=O)O[C@@H]2CCCN(Cc3ccccc3)C2)[C@@H]1c1cccc([N+](=O)[O-])c1,–,inactive,–
C[N+]1(CCCCC[N+]2(C)CCCC2)CCCC1,inactive,inactive,inactive
O=C1CCC(c2ccc(-n3ccnc3)cc2)=NN1,inactive,inactive,–
CCOC(=O)/C=C(C)/C=C/C=C(C)/C=C/c1c(C)cc(OC)c(C)c1C,–,inactive,inactive
COc1ccc(CN2CCN(C(c3ccc(F)cc3)c3ccc(F)cc3)CC2)c(OC)c1OC,–,inactive,inactive
C[C@]12C=CC(=O)C=C1[C@@H](F)C[C@@H]1[C@@H]2[C@@H](O)C[C@@]2(C)[C@H]1CC[C@]2(O)C(=O)CO,–,inactive,inactive
Cc1cccn2c(=O)c(-c3nnn[nH]3)cnc12,–,inactive,inactive
CCCCOc1ccc(C(=O)CCN2CCCCC2)cc1,–,inactive,inactive
Cc1cc2c(cc1CC(=O)c1sccc1S(=O)(=O)Nc1onc(C)c1Cl)OCO2,–,18 µM (active) and inactive,inactive
C[C@H](CCC(=O)O)[C@H]1CC[C@H]2[C@@H]3C(=O)C[C@@H]4CC(=O)CC[C@]4(C)[C@H]3CC(=O)[C@]12C,–,inactive,inactive
O=c1[nH]c(=O)n([C@H]2C[C@H](O)[C@@H](CO)O2)cc1C(F)(F)F,–,inactive,inactive
Cc1c(C(N)=O)cc([N+](=O)[O-])cc1[N+](=O)[O-],–,inactive,inactive
CCOc1ccc(NC(=O)CC(C)O)cc1 (stereo not given),–,inactive,–
CC(C)NC[C@@H](O)COc1cccc2ccccc12,–,inactive,inactive
